Screening data as filed in PubChem BioAssay.
A selection: hits, their analogues and other compounds. The true share with any hit is near 3.1%.
PLK1 PBD inh: qHTS for Inhibitors of PLK1-PDB (polo-like kinase 1 - polo-box domain): Primary Screen; Plk1 PBD binding of FITC phosphopeptide, fluorescence polarization; Potency, µM, usual class: inhibitors; 2.8% of 360,000 active; AID 720504, 2013; further: series mostly up to about 57 µM; nearly all actives have a fitted effect of over 65% in size
uPA surface inh: qHTS for Inhibitors of Cell Surface uPA Generation. cell surface uPA generation assay, qHTS. 0.31% of 330,000 active. Potency, µM (titrated, usually from 38.3 µM), most hits filed as inhibitors; active means well fitted inhibition curve with a large enough effect; inconclusive means small, poorly fitted or top-dose-only effect; inactive means no such curve, though single readings can be large or run the other way; tested in mouse RAW 264.7 cells; further: nearly all actives have a fitted effect of over 55% in size
PTAP TSG101 blk: qHTS Assay for Iinhibitors of HIV-1 Budding by Blocking the Interaction of PTAP/TSG101 | Potency, µM (doses to about 115 µM), hits mostly inhibitors | Tumor susceptibility gene 101 protein (Homo sapiens), Q99816 | Fluorescence polarization, FITC-PTAP peptide / Tsg101 binding | AID 493005, 2010 | 340,000 tested, under 10 active; active means well fitted inhibition curve with a large enough effect in the main read-out, with a control signal flat, not every such curve was filed as active; inconclusive means small, poorly fitted or top-dose-only effect, or effect the other way, or a change in a side signal; inactive means no such curve, though single readings can be large or run the other way
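Compounds were pin-transferred onto Tsg101 binding domain (10 uM final) in HEPES pH 7.5 buffer, then FITC-PTAP peptide was added at 50 nM final. After 20 min at RT, polarization reported peptide displacement across a qHTS concentration series.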
VDR inh: Inhibitors of the vitamin D receptor (VDR): qHTS; VDR-SRC2-3 peptide fluorescence polarization, 2 h; Potency, µM, usual class: inhibitors; AID 504847, 2011; Vitamin D3 receptor (Homo sapiens), P11473; 0.93% of 400,000 active
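After 23 nl compound addition and a short centrifugation, plates sat for 2 hours at ambient temperature; polarization of fluorescence then indicated loss of VDR binding to peptide SRC2-3.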
TSHR antag: Antagonists of the Thyroid Stimulating Hormone Receptor: HTS campaign | TSHR-expressing cells, TSH-stimulated cAMP HTRF, 2 h; active compounds read low | activity change, negative = inhibition, % at 11.5 µM | 0.2% of 330,000 active | AID 504810, 2011;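 active means activity change below a set negative limit, meaning inhibition stronger than a set level, cut at about -70% in these data; inconclusive means activity change between two set negative limits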
Target sequence (P16473 whole entry, looked up): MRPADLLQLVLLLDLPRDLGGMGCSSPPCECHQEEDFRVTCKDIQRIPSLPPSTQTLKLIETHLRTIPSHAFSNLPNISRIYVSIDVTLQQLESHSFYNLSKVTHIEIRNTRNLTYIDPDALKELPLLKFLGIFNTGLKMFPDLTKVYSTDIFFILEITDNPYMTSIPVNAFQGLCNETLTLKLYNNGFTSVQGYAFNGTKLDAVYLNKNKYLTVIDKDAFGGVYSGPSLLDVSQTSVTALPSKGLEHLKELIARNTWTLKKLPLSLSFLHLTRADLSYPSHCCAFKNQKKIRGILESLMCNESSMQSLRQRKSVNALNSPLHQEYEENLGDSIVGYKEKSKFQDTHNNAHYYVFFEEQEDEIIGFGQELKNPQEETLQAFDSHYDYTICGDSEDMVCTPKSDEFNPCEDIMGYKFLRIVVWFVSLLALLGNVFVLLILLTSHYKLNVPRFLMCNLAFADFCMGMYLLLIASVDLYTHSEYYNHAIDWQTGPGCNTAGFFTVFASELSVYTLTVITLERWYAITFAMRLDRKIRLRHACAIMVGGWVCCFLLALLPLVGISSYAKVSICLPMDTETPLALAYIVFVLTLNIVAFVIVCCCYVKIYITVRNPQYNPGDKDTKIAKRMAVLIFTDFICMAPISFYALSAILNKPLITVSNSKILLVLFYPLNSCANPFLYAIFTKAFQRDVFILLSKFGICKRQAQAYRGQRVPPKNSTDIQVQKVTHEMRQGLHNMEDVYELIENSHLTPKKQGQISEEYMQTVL
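Freshly harvested TSHR cells receive pin-tooled compound, then EC80 TSH at 4nM final. After 2 hours at 37 deg C, antibody in lysis buffer and cAMP-d2 are added; 30 minutes at ambient temperature precede the HTRF read.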
VDR confirm: qHTS for Inhibitors of the vitamin D receptor (VDR): Hit Validation in Primary Screen. AID 602199, 2012. shares compounds with VDR inh. 89% of 840 active. Potency, µM, usual class: inhibitors. VDR-coactivator inhibition assay, qHTS confirmation
VDR FP: qHTS for Inhibitors of the vitamin D receptor (VDR): Hit Validation using a Fluorescein Assay | 48% of 840 active | VDR-coactivator binding, fluorescein fluorescence polarization | shares compounds with VDR inh | Potency, µM (series often up to 57.1 µM), actives largely listed as inhibitors
VDR bla reporter: qHTS for Inhibitors of the vitamin D receptor (VDR): Hit Validation using a Beta-Lactamase Assay. shares compounds with VDR inh. VDR beta-lactamase reporter cells, FRET ratio; cells co-treated with VDR agonist LG190178. Potency, µM (highest dose often 46.1 µM), hits mostly inhibitors. 23% of 840 active. AID 602202, 2012
VDR viability: qHTS for Inhibitors of the vitamin D receptor (VDR): Hit Validation using a Cytotoxicity Assay. shares compounds with VDR inh. cytotoxicity counter-screen, cell viability, qHTS. Potency, µM (highest dose often 48.3 µM), actives largely listed as cytotoxic. 18% of 840 active. AID 602204, 2012; further: nearly all actives have a fitted effect of over 75% in size
Numbers stand for hits; - = inactive; ? = inconclusive; . = no result shown. Unless noted, the call rests on the fitted dose curve; in most records, active means well fitted curve in the direction sought with a large enough effect; inconclusive means small, poorly fitted or top-dose-only effect, or another doubt; inactive means no such curve, though single readings can be large; an effect the other way counts as inactive or inconclusive.

SMILES	PLK1 PBD inh	uPA surface inh	PTAP TSG101 blk	VDR inh	TSHR antag	VDR confirm	VDR FP	VDR bla reporter	VDR viability
CC1(C(=O)O)Sc2[nH]c(=O)sc2C2c3ccccc3OC(=O)C21 (centres undefined)	-	-	-	-	-	.	.	.	.
CCc1nn2c(=O)cc(COC(=O)c3ccco3)nc2s1	.	.	.	-	.	.	.	.	.
O=Cc1cn(-c2ccccc2)nc1-c1ccc(F)cc1	-	-	-	-	-	.	.	.	.
O=C(NCc1ccc(Cl)cc1)Nc1ccc(F)cc1	-	-	-	-	-	.	.	.	.
CCOC(=O)c1c(C)[nH]c(C)c1S(=O)(=O)N1CCCC(C(=O)N2CCN(c3cccc(Cl)c3)CC2)C1 (centres undefined)	.	.	.	-	.	.	.	.	.
O=C(O)CN1C(=O)/C(=C\c2cc(Br)ccc2OCc2ccc(Cl)cc2Cl)SC1=S	11.9µM	-	-	44.7µM	-	16.8	17.8µM	-	?
COc1cccc(C(=O)C(C#N)=C(SC)SC)c1	15µM	?	-	39.8µM	-	10.6	?	?	13µM
COc1ccccc1-c1cn(CC[C@@H]2CC[C@H](NC(=O)C3CCC3)[C@@H](CO)O2)nn1	-	.	.	.	.	.	.	.	.
S=c1nc(-c2ccccc2)[nH]c2ccccc12	-	-	-	-	-	.	.	.	.
Cc1nnc(NC(=O)c2nc(SCc3ccccc3F)ncc2Cl)s1	.	.	.	-	.	.	.	.	.
CCc1nn(CCCC(=O)N2CCN(c3cccc(OC)c3)CC2)c(=O)c2cc3occc3n12	.	.	.	-	.	.	.	.	.
COc1cc(OC)cc(C(=O)NCCc2csc(-c3ccc(C(F)(F)F)cc3)n2)c1	.	.	.	-	.	.	.	.	.
CC(C)CC1=NN(C(=O)c2cccnc2)C(O)(C(F)(F)F)C1 (centres undefined)	-	-	-	-	-	.	.	.	.
COc1cccc(/C=C/c2[nH]c(=O)[nH]c(=O)c2[N+](=O)[O-])c1O	?	-	-	22µM	-	21	?	-	-
CC(C)Oc1ccc(C(=O)CCN2CCCCC2)cc1	?	-	-	?	-	7.1	3.2µM	?	-
Cc1cccc(NC(=O)c2ccccc2O)c1C	-	-	-	-	-	.	.	.	.
CCn1nc(C)cc1-c1nnc(Sc2ncc([N+](=O)[O-])s2)n1C	?	?	-	7.9µM	-92	4.7	3.5µM	3.7µM	?
C=CCC(C)(O)c1cccc(Br)c1 (centres undefined)	.	.	.	-	.	.	.	.	.
COc1ccc(CN2[C@@H](CC(C)=O)c3ccc(/C=C/C(C)=O)cc3S2(=O)=O)cc1	-	?	-	79µM	.	5	?	?	?
O=C(NCCc1ccccc1)c1ccc2nc(-c3ccco3)c(-c3ccco3)nc2c1	?	-	-	?	-	3.5	8.9µM	-	-
CCOc1ccccc1NC(=O)c1nc(S(=O)(=O)Cc2cccc(C)c2)ncc1Cl	?	?	-	15.8µM	-82.8	8.44	?	3.26µM	7.31µM
O=C1NN(c2ccccc2)C(=O)/C1=C\c1cccc(OC(=O)c2cccs2)c1	1.5µM	-	-	50µM	-	8.4	?	?	?
COc1ccc(Cl)cc1NC(=O)CN(C)C(=O)CCCNC(=O)c1ccc(Cl)cc1	-	?	-	-	-	.	.	.	.
Cc1ccc(C=Nc2ccc(N(C)C)cc2)o1	-	-	-	1µM	-	12	-	-	-
CCc1nnc(NC(=O)c2nc(S(=O)(=O)Cc3ccccc3)ncc2Cl)s1	-	-	-	22.4µM	-	7.52	8.91µM	13µM	18.4µM
SMILES	PLK1 PBD inh	uPA surface inh	PTAP TSG101 blk	VDR inh	TSHR antag	VDR confirm	VDR FP	VDR bla reporter	VDR viability
Cc1ccc(C(=O)/C=C/C(=O)O)cc1	?	?	-	14µM	-	7.5	10µM	-	?
COC(=O)C1C(=O)C(C(=O)/C=C/c2ccccc2)C(=O)CC1(C)C (centres undefined)	-	-	-	-	-	.	.	.	.
O=S(=O)(c1cccc(C(F)(F)F)c1)N1CCN(c2nc(-c3cccs3)nc3cc(Cl)ccc23)CC1	.	.	.	-	.	.	.	.	.
CC(=O)Nc1cccc(C(=O)/C=C/c2ccc(Br)cc2)c1	-	-	-	25µM	-	7.1	8.9µM	?	-
O=C(O)COc1ccc(/C=C/C(=O)c2ccc(C3CCCCC3)cc2)cc1	24µM	-	-	?	-	7.1	13µM	?	-
Nc1cccc2c1C(=O)N(C(=O)/C=C/c1cccc(Br)c1)C2=O	?	-	-	39.8µM	-	9.47	4.47µM	-	-
O=C(Cn1nnc2ccccc2c1=O)NCc1ccco1	-	-	-	-	-	.	.	.	.
COCC(=O)N1CCC2(CC1)CN(c1cccc(-c3ccccc3)c1)C2	.	.	.	-	.	.	.	.	.
N/C(=N\OC(=O)c1cccc2ccccc12)c1ccccn1	-	-	-	-	-	.	.	.	.
O=C1c2ccccc2CC[C@H]1CNCCc1ccc(O)cc1	.	.	.	3.5µM	.	?	?	-	-
Cc1ccc(CSC2=NS(=O)(=O)c3ccccc32)cc1	.	.	.	32µM	.	14	8.9µM	-	-
CC1=NNC(=O)/C1=C\c1cn(-c2ccccc2)nc1-c1ccc(F)cc1	1.5µM	-	-	44.7µM	-	7.52	?	14.6µM	7.31µM
C[C@H](CC[C@@H]1OC1(C)C)C1CC[C@H]2[C@@H]3CC=C4C[C@@H](O)CC[C@]4(C)[C@H]3CC[C@]12C (some centres undefined)	.	.	.	-	.	.	.	.	.
O=C1NN(c2ccccc2)C(=O)/C1=C/c1ccc(Sc2ccc(Cl)cc2)o1	2.99µM	-	-	79.4µM	-	?	?	-	.
O=c1[nH]c(/C=C/c2ccccc2Cl)c([N+](=O)[O-])c(=O)[nH]1	-	-	-	35µM	-	19	11µM	-	-
